Test results taken from PubChem BioAssay AID588382 (National Center for Advancing Translational Sciences (NCATS), 2011).
In all, about 1,300 compounds went through this assay and about 150 (12%) were called active. Inconclusive results (about 30%) are left out. Many of the other results were omitted from the sample, so actives are more common in it than they were. A number with no mark means an inactive call. Calls follow the shape of the dose curve; as a rule, active = well fitted cell-killing curve with a large enough effect; inconclusive = small, poorly fitted or top-dose-only effect, or effect the other way; inactive = flat fitted curve, though single readings scatter.

test: qHTS of small molecules that selectively kill Giardia lamblia: Hit Validation in HepG2 cytotox; conditions: cell viability; Potency: HepG2 cytotoxicity; series mostly up to 38.3 µM; activity change, negative = cytotoxicity: at the top concentration;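 also: compound exposure lasted overnight at 37 deg C; nearly all actives have a fitted effect of over 55% in size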;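 as to activity change, negative = cytotoxicity: viability measured as cellular ATP by ATPLite luminescence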
Outline: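 Counterscreen cytotoxicity: ATPLite luminescence (15 min, room temperature) measured in HepG2 cells exposed overnight at 37 deg C to pin-transferred compound (23 nL) after overnight pre-incubation.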
% is scaled to controls: 0 for no effect and ±100 for the full control effect; potency is read from the fitted curve at half-maximal effect.

| SMILES | activity change, negative = cytotoxicity | Potency |
| --- | --- | --- |
| Cc1cc(C)cc(Oc2ccc(NC(=O)C3CC=CCC3C(=O)O)cc2)c1 (centres undefined) | -0.27% | – |
| COc1ccc(C(=O)C(C)OC(=O)CNC(=O)C2CCCCC2)cc1 (centres undefined) | 22.2% | – |
| CCOc1cc(C=O)ccc1OCCn1c([N+](=O)[O-])cnc1C | 13.6% | – |
| CCOC(=O)N/N=C\c1ccc([N+](=O)[O-])s1 | 11.1% | – |
| O=C(Nc1ccc2oc(-c3ccncc3)nc2c1)c1ccc([N+](=O)[O-])o1 | – | 16.5 µM (active) |
| O=C(COc1cccnc1[N+](=O)[O-])Nc1ccc(F)cc1 | 4.27% | – |
| CCC(C(=O)OC)n1c(-c2ccccc2)nc2ccccc2c1=O (centres undefined) | 6.81% | – |
| CC(C)CC(=O)NC(=S)NNC(=O)c1ccc([N+](=O)[O-])cc1 | -5.24% | – |
| CN(C)CCCn1cnc2c(c1=N)C(c1ccccc1)c1ccc3ccccc3c1O2 (centres undefined) | – | 2.07 µM (active) |
| O=C(c1ccco1)N1CCN(c2c([N+](=O)[O-])nn(-c3ccc(Cl)cc3)[n+]2[O-])CC1 | -1.34% | – |
| N/C(=N/OC(=O)c1ccc(Cl)cc1)c1ncc([N+](=O)[O-])s1 | 13.6% | – |
| CC(=O)c1c(C)n([O-])c2cc(C)ccc2[n+]1=O | 10.2% | – |
| O=C(CSc1cccc[n+]1[O-])Nc1cc2c(cc1Cl)C(=O)c1ccccc1C2=O | -16.8% | – |
| CCC(C)Nc1ccc(NC(C)CC)cc1 (centres undefined) | – | 0.165 µM (active) |
| Cc1cc(N2CCN(C)CC2)nc2ccc(NC(=S)N3CCN(c4ccc(Cl)cc4)CC3)cc12 | -17.9% | – |
| O=[N+]([O-])C(/C=C(\Cl)[N+](=O)[O-])=C(N1CCCCC1)N1CCCCC1 | 2.12% | – |
| CCc1cccc(N=c2c([N+](=O)[O-])nn(-c3ccc(Cl)cc3)n2O)c1 | 18.4% | – |
| Cn1nc(N)c2c(-c3ccccc3)c(C#N)c(N)nc21 | 6.82% | – |
| Cc1ccc2c(c1)c1nc3ccccc3nc1n2C | -4.9% | – |
| Cc1cc(=S)nc(-c2ccccn2)[nH]1 | 1.95% | – |
| O=C(CCCn1cnc([N+](=O)[O-])n1)Nc1ccc(F)c(Cl)c1 | -2.31% | – |
| O=[N+]([O-])c1cc(S(=O)(=O)Nc2cccc(Cl)c2)ccc1N/N=C/c1ccc(N2CCOCC2)cc1 | 15.7% | – |
| Cc1ccc(OCC(=O)c2cc(C)n(-c3ccccc3)c2C)c([N+](=O)[O-])n1 | 0.398% | – |
| OCCSc1nc(-c2ccccc2)nc2ccc(F)cc12 | 12.9% | – |
| Cc1cccc(CCN=c2c([N+](=O)[O-])nn(-c3ccccc3)n2O)c1 | 0.954% | – |

| SMILES | activity change, negative = cytotoxicity | Potency |
| --- | --- | --- |
| Cc1nc2cc(NC(=O)c3ccc([N+](=O)[O-])s3)ccc2s1 | -18.7% | – |
| CCCCNC(=O)/C(=C\c1ccc([N+](=O)[O-])o1)NC(=O)c1ccccc1 | 14.1% | – |
| CCN(CC)CCOC(=O)c1ccc(N/C=C(/C#N)c2nc(-c3cc4ccccc4oc3=O)cs2)cc1 | -3.12% | – |
| COc1cc(/C=C2\SC(=O)N(c3ccc(Cl)cc3)C2=O)cc([N+](=O)[O-])c1O | 10.2% | – |
| O=[N+]([O-])c1ccc(/C=N/n2c(CO)nc3ccccc32)s1 | -18.8% | – |
| COCCn1c(C)cc(C(=O)COc2cccnc2[N+](=O)[O-])c1C | 4.96% | – |
| Cc1onc(-c2ccccc2)c1C(=O)N/N=C/c1ccc([N+](=O)[O-])c(O)c1 | 18.6% | – |
| Cc1ccc(C(=O)NC(=O)OCCn2c(C)cnc2[N+](=O)[O-])cc1 | -9.61% | – |
| COc1ccc(-n2nc([N+](=O)[O-])c(=NCCc3ccc(C)cc3)n2O)cc1 | 0.151% | – |
| O=C1/C(=C/c2ccncc2)CCC/C1=C\c1ccncc1 | – | 4.14 µM (active) |
| Cc1nn(-c2nc3ccccc3[nH]2)c(=O)c2ccccc12 | – | 2.07 µM (active) |
| CC(C)C(=O)N1CCN(c2ccc(NC(=O)c3ccc([N+](=O)[O-])o3)cc2)CC1 | – | 5.85 µM (active) |
| O=C(Nc1ccccc1O)c1ccc([N+](=O)[O-])cc1 | -1.8% | – |
| O=C(c1ccc([N+](=O)[O-])o1)N1CCN(c2nc3ccc(F)cc3s2)CC1 | -10.1% | – |
| O=[N+]([O-])c1nn(-c2ccc(Cl)cc2)n(O)c1=NCc1ccncc1 | 15.3% | – |
| Cc1cccc(N2CCN(C(=S)Nc3ccc4nc(N5CCN(C)CC5)cc(C)c4c3)CC2)c1C | – | 4.65 µM (active) |
| Cc1ccc(-c2csc(NC(=O)c3ccc([N+](=O)[O-])o3)n2)cc1 | – | 11.7 µM (active) |
| C/C(=N/NC(=O)C(O)(c1ccccc1)c1ccccc1)c1ccc([N+](=O)[O-])o1 | -24.8% | – |
| CCOc1ccc2nc(NC(=O)c3c([N+](=O)[O-])cnn3CC)sc2c1 | 2.03% | – |
| Cc1ncc([N+](=O)[O-])n1CCOC(=O)C12CC3CC(CC(C3)C1)C2 | -0.852% | – |
| CC(C)(C)C(=O)N1CCN(c2ccc(NC(=O)c3ccc([N+](=O)[O-])o3)cc2)CC1 | – | 6.56 µM (active) |
| CN(C)c1ccc(N=Nc2ccccc2C(=O)O)cc1 | 2.67% | – |
| Cc1cccc(N2CCN(C(=S)Nc3ccc4nc(N5CCN(C)CC5)cc(C)c4c3)CC2C)c1 (centres undefined) | – | 18.5 µM (active) |
| COC1C(OC(=O)/C=C/C=C/C=C/C=C/C(=O)O)CCC2(CO2)C1C1(C)OC1CC=C(C)C (centres undefined) (tested in a mixture with another compound) | 21.4% | – |
| COc1cc2nc(N3CCN(c4cc(C)ccc4C)CC3)nc(N)c2cc1OC | – | 9.27 µM (active) |

| SMILES | activity change, negative = cytotoxicity | Potency |
| --- | --- | --- |
| CC(=O)NC(Cc1ccc(F)cc1)C(=O)NC1CCN(c2ncccc2[N+](=O)[O-])CC1 (centres undefined) | 8.79% | – |
| O=c1c2c(-c3ccccc3)csc2ncn1/N=C/c1ccc(O)c([N+](=O)[O-])c1 | 10.5% | – |
| COc1ccc(/C=N/Nc2cc(C)nc3c(C)cccc23)cc1 | – | 13.1 µM (active) |
| O=[N+]([O-])c1ccc(/C=N/Nc2nc(N3CCCCC3)nc(N3CCCCC3)n2)o1 | -1.62% | – |
| O=C(NC1CCS(=O)(=O)C1)c1ccc(N2CCCCC2)c([N+](=O)[O-])c1 (centres undefined) | 20.8% | – |
| Cc1ccc(N=c2c([N+](=O)[O-])nn(-c3ccc4c(c3)OCCO4)n2O)cc1F | 2.9% | – |
| CN(C)c1cc(NC(=O)CNC(C)(C)CC(C)(C)C)c2ccccc2n1 | -3.21% | – |
| COc1ccc(-c2nn(-c3ccccc3)cc2C(=O)N/N=C/c2ccc([N+](=O)[O-])o2)cc1 | 16.4% | – |
| O=[N+]([O-])c1ccc(/C=N/Nc2ncccc2[N+](=O)[O-])s1 | 4.72% | – |
| O=C(Nc1nnc(C2=COCCO2)o1)c1cccc(F)c1 | 1.81% | – |
| Cc1ccc2nc(NC(=O)C3CCCN(S(=O)(=O)c4cnc[nH]4)C3)sc2c1 (centres undefined) | 13% | – |
| NC(=O)c1c(NC(=O)c2ccc([N+](=O)[O-])o2)sc2c1CCCC2 | – | 11.7 µM (active) |
| O=C(COc1cccnc1[N+](=O)[O-])Nc1cc(S(=O)(=O)N2CCCCC2)ccc1Cl | 22% | – |
| COc1cccc(NC(=O)COc2cccnc2[N+](=O)[O-])c1 | 5.3% | – |
| CN(C(=O)CN1CCN(c2ccc([N+](=O)[O-])cn2)CC1)c1ccccc1 | 22.4% | – |
| O=C(Nc1nc(-c2cccs2)cs1)c1ccc([N+](=O)[O-])o1 | – | 1.85 µM (active) |
| O=[N+]([O-])c1cccc2nc3ccccc3c(NCCCn3ccnc3[N+](=O)[O-])c12 | – | 0.0736 µM (active) |
| O=C(COc1cccnc1[N+](=O)[O-])Nc1c(Cl)cccc1Cl | 5% | – |
| O=C(Nc1ccc2c(c1)nc1n2CCSC1)c1ccco1 | – | 2.33 µM (active) |
| CC(NC(=O)c1ccc(N(C)C)c([N+](=O)[O-])c1)c1ccc(-n2ccnc2)cc1 (centres undefined) | -5.39% | – |
| COc1ccc(C(=O)c2c3ccc(C(F)(F)F)cc3[n+]([O-])n2CCCN)cc1 | 17.3% | – |
| O=C1OC(CN(Cc2ccccc2)Cc2ccccc2)CN1N=Cc1ccc([N+](=O)[O-])o1 (centres undefined) | 5.24% | – |
| O=c1sc(N2CCN(c3ccc(F)cc3)CC2)nc2ccsc12 | 21.6% | – |
| Cc1ncc([N+](=O)[O-])n1CCOC(=O)Nc1ccc(Cl)c(Cl)c1 | 8.58% | – |
| CC(=O)Nc1ccc(NS(=O)(=O)c2ccc(C)cc2)c([N+](=O)[O-])c1 | 11.2% | – |

| SMILES | activity change, negative = cytotoxicity | Potency |
| --- | --- | --- |
| O=C1C2C3C=CC(C3)C2C(=O)N1Nc1ccc([N+](=O)[O-])cc1[N+](=O)[O-] (centres undefined) | -9.27% | – |
| Cc1ccc(S(=O)(=O)N2[C@@H](c3cccc(Cl)c3)C(C(=O)O)=CC[C@H]2c2cccc(C)c2)cc1 | 18.2% | – |
| O=[N+]([O-])c1ccc2nc(-c3ccc(OC(F)F)cc3)cn2c1 | -8.69% | – |
| O=C(NCc1ccccn1)C1CCCN(S(=O)(=O)c2cc(Cl)ccc2Cl)C1 (centres undefined) | – | 3.69 µM (active) |
| NC(=O)c1c(NC(=O)CCCn2cnc([N+](=O)[O-])n2)sc2c1CCCC2 | -2.71% | – |
| CN(C)/[N+]([O-])=N/Oc1ccc([N+](=O)[O-])cn1 | 15% | – |
| CCOC(=O)C1=C(C)N=c2s/c(=C/c3cccc([N+](=O)[O-])c3O)c(=O)n2C1c1cc(OC)c(OC)c(OC)c1 (centres undefined) | 1.65% | – |
| COc1cc2c(cc1OC)CN(C(=O)c1ccc([N+](=O)[O-])o1)CC2 | -5.91% | – |
| O=C(Nc1nccs1)c1cc([N+](=O)[O-])ccc1Cl | -1.08% | – |
| Cc1ccc(CCN=c2c([N+](=O)[O-])nn(-c3ccccc3)n2O)cc1 | -4.07% | – |
| O=[N+]([O-])c1cc(S(=O)(=O)N2CCCC2)ccc1N/N=C/c1ccncc1 | 6.25% | – |
| O=C(CCCn1cnc([N+](=O)[O-])n1)Nc1cccc(Cl)c1Cl | 11.2% | – |
| COc1ccc(NS(=O)(=O)c2ccc(C)cc2)c([N+](=O)[O-])c1 | 13.3% | – |
| CCS(=O)(=O)CCn1c([N+](=O)[O-])cnc1C | 23.2% | – |
| CC1CCCN(C(=O)c2ccc([N+](=O)[O-])o2)C1 (centres undefined) | -11.8% | – |
| S=C(NCCc1ccccc1)N/N=C/c1cccs1 | -10.3% | – |
| Nc1ncnc2c1ncn2C1O[C@H](CO)[C@@H](O)[C@@H]1O (some centres undefined) | 12.7% | – |
| Cn1c(=O)c(=O)n(C)c2cc([N+](=O)[O-])c(N3CCOCC3)cc21 | -8.79% | – |
| O=[N+]([O-])c1ccc(Nc2ccccc2)c2nonc12 | -5.06% | – |
| O=C(N/N=C\c1ccc([N+](=O)[O-])s1)c1cncc(Br)c1 | – | 7.36 µM (active) |
| O=c1[nH]c(=O)c2cc([N+](=O)[O-])cc([N+](=O)[O-])c2[nH]1 | 26.1% | – |
| Cc1ccccc1C(=O)N/N=C/c1ccc([N+](=O)[O-])s1 | – | 18.5 µM (active) |
| Cc1ccc([C@@H]2CC=C(C(=O)O)CN2S(=O)(=O)c2ccc(C)cc2)cc1 | 21% | – |
| Cc1cccc(NC(=O)c2ccc([N+](=O)[O-])s2)c1C | 0.683% | – |
